# Assay results published in PubChem BioAssay (Tox21).
# Inconclusive results are not listed. Active and inactive are the calls of the source. Calls come from the whole dose curve.
# Experiment: qHTS assay to identify small molecule agonists of the NFkB signaling pathway - cell viability counter screen (AID 1159515); note: nearly all actives have a fitted effect of over 55% in size
# Details: NFkB-bla ME-180 viability, CellTiter-Glo luminescence, 5 h; series mostly up to 61 µM
# Text: National Center for Advancing Translational Sciences [NCATS]
# NIH Chemical Genomics Center [NCGC]
# U.S. Environmental Protection Agency [EPA]
# National Institutes of Environmental Health Sciences [NIEHS]
# National Toxicology Program [NTP]
# U.S. Food and Drug Administration [FDA]
# Transcription factors and their stimulated target gene expression play pivotal roles across many cellular processes including responses to environmental stimuli. Proper regulation of associated pathways is critical to maintain cell health and function. Constitutive activation of transcription factor pathways has been implicated in tumors as it may block cellular functions such as apoptosis and lead to invasion and metastasis. One important transcription factor that stimulates gene expression in response to cytokines, UV radiation, and other stimuli is nuclear factor-kappa B (NFkB). To measure activation of the NFkB pathway, the CellSensor NFkB-bla ME-180 cell line (Life Technologies, Carlsbad, CA) that stably expresses beta-lactamase reporter gene under the regulation of a NF-kB response element was used. This assay allows measurement of the NFkB pathway activity induced by compounds in a ME-180 cell line. This system quantitates NF-kB activity using a FRET-based assay system where beta-lactamase expression disrupts FRET, allowing for fluorescent measurement of activity. This cell line has been used to screen the Tox21 10K compound library and to identify compounds that induce the NFkB pathway activity. The cytotoxicity of the Tox21 compound library against the NFkB-bla ME-180 cell line was tested in parallel by measuring cell viability using the CellTiter-Glo assay in the same wells.
# Tox21 Assay Protocol Summary:
# NFkB-bla ME-180 cells were dispensed at 2,000 cells/6 uL of assay medium per well into black wall/clear-bottom 1536-well plates using a Multidrop Combi (ThermoFisher Scientific, Waltham, MA) dispenser. After the assay plates were incubated at 37 C and 5% CO2 for an overnight, 23 nL of compounds dissolved in DMSO, positive controls or DMSO only was transferred to the assay plate by a Pintool station (Kalypsys, San Diego, CA). The assay plates were incubated at 37 C and 5% CO2 for 5 hr. One uL of LiveBLAzer B/G FRET substrate (Life Technologies) was added using a Flying Reagent Dispenser (Aurora Discovery, San Diego, CA) and the plates were incubated at room temperature for 1.5 hr. Fluorescence intensity (405 nm excitation, 460 nm and 530 nm emissions) was measured using an Envision plate reader (PerkinElmer, Shelton, CT). For cytotoxicity, 3 ul/well of CellTiter-Glo reagent was added into the assay plates using an FRD. After 30 min incubation at room temperature, the luminescence intensity was measured using a ViewLux plate reader (PerkinElmer).
row,SMILES,outcome
1,CCC[CH2][Sn]([Cl])([Cl])[Cl],inactive
2,Cn1cc(-c2ccccc2)c(=O)c(-c2cccc(C(F)(F)F)c2)c1,inactive
3,Cc1ccccc1O,inactive
4,Cc1cccc([N+](=O)[O-])c1,inactive
5,CCCN(CCC)c1c([N+](=O)[O-])cc(C(F)(F)F)cc1[N+](=O)[O-],inactive
6,CCNc1nc(NC(C)C)nc(SC)n1,inactive
7,c1cc2c3c(cccc3c1)CC2,inactive
8,Clc1ccccc1Cl,inactive
9,CCOP(=S)(OCC)Oc1cnc2ccccc2n1,inactive
10,O=NN1CCCC1,inactive
11,C#CC(C)(C)NC(=O)c1cc(Cl)cc(Cl)c1,inactive
12,[N-]=[N+]=[N-],inactive
13,O=c1[nH]c2ccccc2c(=O)o1,inactive
14,C=CC(N)=O,inactive
15,CCN(CC)CCO,inactive
16,CN(C)N=O,inactive
17,CN(C)[C@@H]1C(=O)C(C(N)=O)=C(O)[C@@]2(O)C(=O)C3=C(O)c4c(O)cccc4[C@@](C)(O)[C@H]3C[C@@H]12,inactive
18,Nc1ccc(Oc2ccc(N)cc2)cc1,inactive
19,O=[N+]([O-])c1ccc(Oc2ccc(Cl)cc2Cl)cc1,inactive
20,O=NN1CCCCCCC1,inactive

row,SMILES,outcome
1,ClCCBr,inactive
2,CC(C)(Cl)Cl,inactive
3,CNC(=O)Oc1ccccc1OC(C)C,inactive
4,NCC(O)c1ccc(O)cc1 (stereo not given),inactive
5,COCCl,inactive
6,Cc1ccc(N)cc1Cl,inactive
7,Cc1ccc([N+](=O)[O-])cc1C,inactive
8,O=S(=O)(c1ccc(O)cc1)c1ccc(O)cc1,inactive
9,CC(=O)C=C(C)C,inactive
10,CCC[N+](=O)[O-],inactive
11,Nc1ccccc1C(=O)O,inactive
12,CCc1cccc(C)c1N(C(=O)CCl)C(C)COC (stereo not given),inactive
13,c1ccc2c(c1)Oc1ccccc1O2,inactive
14,CCOC(=O)c1ccccc1C(=O)OCC,inactive
15,CCNc1nc(NC(C)(C)C)nc(SC)n1,inactive
16,CCCCOC(=O)c1ccccc1C(=O)OCCCC,inactive
17,Cc1ccc(N)cc1N,inactive
18,Nc1ccc(Br)cc1,inactive
19,CCOP(=S)(OCC)SCCSCC,inactive
20,CCCN(CCC)N=O,inactive
